PubChem BioAssay AID1851 (National Center for Advancing Translational Sciences (NCATS), 2009)
Hit rate of the full screen: of about 16,000 compounds, about 4,000 (25%) were called active. Roughly 26% stayed inconclusive and do not appear here. Calls come from the whole dose curve; as a rule, active = well fitted curve in the direction sought with a large enough effect; inconclusive = small, poorly fitted or top-dose-only effect, or effect the other way; inactive = no such curve, though single readings can be large or run the other way. A selection follows.

Target: Cytochrome P450 2C9 (Homo sapiens) (UniProt P11712)
Sequence (P11712 whole entry, looked up): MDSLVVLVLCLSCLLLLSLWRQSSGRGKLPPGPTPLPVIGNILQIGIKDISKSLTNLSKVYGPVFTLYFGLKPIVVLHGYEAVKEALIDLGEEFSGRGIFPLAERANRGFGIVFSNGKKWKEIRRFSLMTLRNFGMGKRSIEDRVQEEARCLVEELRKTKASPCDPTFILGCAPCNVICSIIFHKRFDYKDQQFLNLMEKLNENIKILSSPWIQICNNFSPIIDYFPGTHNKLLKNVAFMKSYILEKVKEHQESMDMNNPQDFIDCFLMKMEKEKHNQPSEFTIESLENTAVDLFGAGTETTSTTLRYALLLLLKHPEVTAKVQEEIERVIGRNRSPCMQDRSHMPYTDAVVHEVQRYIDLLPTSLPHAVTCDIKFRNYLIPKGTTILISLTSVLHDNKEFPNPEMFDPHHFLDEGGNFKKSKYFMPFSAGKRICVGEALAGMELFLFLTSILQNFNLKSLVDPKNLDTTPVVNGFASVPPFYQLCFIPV
Test: Cytochrome panel assay with activity outcomes
Settings: recombinant CYP, pro-luciferin dealkylation, luminescence, p450-cyp2c9; series mostly up to 57.1 µM; activity, negative = inhibition: at the top concentration
% is set by controls: 0 for no effect and ±100 for the full control effect.

SMILES	activity, negative = inhibition	AC50
Clc1ccccc1NN(Cc1ccccn1)c1ccccc1Cl	-64.2% [at 11.4 µM] (inactive)	
O=C(COc1cccc(NC(=O)c2cccc([N+](=O)[O-])c2)c1)c1ccc(Br)cc1		0.891 µM (active)
CN(CCCNC(=O)c1ccc(/C=N/O)nc1)CCCN(C)Cc1ccccc1	-0.536% (inactive)	
Cc1nn(C(=O)c2cccnc2)c(C)c1Sc1ccc(Br)cc1		10 µM (active)
COC(=O)[C@@]1(Cc2ccc(F)cc2)[C@H]2c3cc(C(=O)N4CCCC4)n(CCc4ccc(OC)c(Br)c4)c3C[C@H]2CN1C(=O)c1ccccc1		3.16 µM (active)
O=C(NNS(=O)(=O)c1cc(Cl)cc(Cl)c1)c1sccc1-n1cccc1		0.126 µM (active)
CC(C)(C)NC[C@H](O)COc1cccc2c1CCCC2=O		inactive
O=C1CC(N2CCN(CCc3ccccn3)CC2)C(=O)N1c1ccc(Cl)cc1 (configuration not stated)	-8.6% (inactive)	
COc1ccc(C2=NC(C(F)(F)F)(C(F)(F)F)c3c(n(C)c(=O)n(C)c3=O)N2)cc1		8.91 µM (active)
C=CCNC(=O)/C(=C\C=C\c1ccccc1)NC(=O)c1ccc(OCCCC)cc1		12.6 µM (active)
CCOC(=O)c1cccc(C(=O)OCC)n1	-2.66% (inactive)	
COc1ccc(OC)c(CNC(=O)CCNC(=O)Cn2ccc3ccccc3c2=O)c1	-1.88% (inactive)	
NC[C@H](O)C1CCCCCCC1	0.201% (inactive)	
O=C(O)c1ccc2c3c1cccc3c(=O)n1c3ccccc3nc21		0.158 µM (active)
C=CC[C@@H]1C=C[C@H](O/N=C(\C)CCN2CCc3nc(CC)c(CC)cc3C2)[C@H](CO)O1	-6.8% [at 11.4 µM] (inactive)	
CC(C)n1cc(/C=C2/SC(=O)N(CC(=O)Nc3ccc4c(c3)OCO4)C2=O)c2ccccc21		3.98 µM (active)
CCN(CC)CCOc1ccc2nc(N(C)C)sc2c1	-10.8% (inactive)	
CCCc1c(OCCCOc2ccc(OCC(=O)O)cc2)ccc(C(C)=O)c1O		10 µM (active)
Cc1cc(CSc2ccccc2)ccc1NC(=O)COc1ccccc1		inactive
COc1ccc(CCN2C(=O)C(Oc3ccccc3C)C2c2ccc3c(c2)OCO3)cc1OC (configuration not stated)		7.94 µM (active)
CCOC(=O)C1=C(C)NC2(O)c3ccccc3C(=O)C12O (configuration not stated)	-5.48% (inactive)	

SMILES	activity, negative = inhibition	AC50
O=c1c2ccccc2c(-c2ccccc2)nn1-c1ccc(Cl)c(Cl)c1		11.2 µM (active)
O=C(NN1C(=O)c2ccccc2C1=O)C1CCCCC1	-28.6% (inactive)	
N#Cc1ccc(OC(=O)c2ccc(N=C(N)N)cc2)cc1	12.7% [at 11.4 µM] (inactive)	
O=C(OC1CCN(c2ncc(C(F)(F)F)cc2Cl)CC1)c1ccccc1		10 µM (active)
C/C(CCN1CCCCc2nc(C)c(C)cc21)=N\OC[C@@H](O)COCc1ccco1	-10.7% [at 11.4 µM] (inactive)	
CN(C)CCCN1c2ccccc2C(C)(C)c2ccccc21	-4.58% [at 11.4 µM] (inactive)	
Cc1noc(C)c1COc1cccc(C(=O)OCC(=O)N2CC(=O)Nc3ccccc32)c1		3.55 µM (active)
O=C(CSc1nnc(COc2ccccc2)n1-c1ccccc1)c1ccccc1		10 µM (active)
CN(C)Cc1ccccc1-c1cc(N(C)Cc2ccco2)ncn1	-3.1% [at 2.29 µM] (inactive)	
Cc1ccccc1OC1C(=O)N(Cc2ccc3c(c2)OCO3)C1c1sccc1C (configuration not stated)		7.94 µM (active)
O=C(COc1ccc(Br)cc1)Nc1ccc([N+](=O)[O-])cn1	-16.4% (inactive)	
CCNc1ncc2nc(-c3cc(F)cc(F)c3)c(=O)n(Cc3cccs3)c2n1	25.7% (inactive)	
Cn1c(=O)c2c(ncn2CN2CCN(Cn3cnc4c3c(=O)n(C)c(=O)n4C)CC2)n(C)c1=O	5.13% [at 11.4 µM] (inactive)	
C[C@@H](C(=O)NCCc1c[nH]c2ccccc12)[C@@H]1C[C@@]1(C)[C@@H](NC(=O)OCc1ccccc1)c1ccccc1		2.51 µM (active)
COC(=O)c1sccc1NC(=O)CSc1cc(Cl)ccc1Cl		7.08 µM (active)
O=C(O)CCCc1ccc2ccc3ccccc3c2c1	17.3% [at 11.4 µM] (inactive)	
CCOC(=O)c1cnn(CCOC(=O)C(C)(C)C)c1NC(=O)C(C)(C)C	-32.9% (inactive)	
CS(=O)(=O)c1ccccc1COC(=O)Nc1ccc(Cl)cc1	-21.7% (inactive)	
CN1C(C(=O)Nc2ccccn2)=C(O)c2ccccc2S1(=O)=O		3.98 µM (active)
CNCCCC1c2ccccc2C=Cc2ccccc21		inactive
COc1cccc(NC(=S)N(CCc2nc3cc(C)c(C)cc3[nH]2)Cc2cccnc2)c1		5.01 µM (active)

SMILES	activity, negative = inhibition	AC50
Clc1ccc2c(c1)N(CCCN1CCCC13CCCCC3)c1ccccc1S2	10.5% [at 11.4 µM] (inactive)	
COc1ccccc1-c1ccc2ncnc(NCc3ccccc3)c2c1		0.501 µM (active)
Cc1cc(NC(=O)c2ccccc2Cl)no1	9.61% (inactive)	
O=S(=O)(c1ccccc1)N1CCC2(CCN(Cc3ccccc3)CC2)CC1	0.608% (inactive)	
Cc1ccccc1-n1nc2c(c1NC(=O)c1c(-c3ccccc3Cl)noc1C)CSC2		1.41 µM (active)
N/C(=N\O)c1cn([C@@H]2O[C@@H](CO)[C@H](O)[C@@H]2O)c2ncnc(NO)c12	-5.39% [at 11.4 µM] (inactive)	
O=C(O)CC/C=C\CC[C@H]1[C@@H](N2CCCCC2)[C@@H](O)C[C@@H]1OCc1ccc(-c2ccccc2)cc1	11.9% (inactive)	
Nc1nc2c(c(=O)[nH]1)CN(c1ccc(S(N)(=O)=O)cc1)CN2	7.1% [at 11.4 µM] (inactive)	
COc1ccc(C(=O)N2CCC[C@@]3(CCN(CC(C)C)C3)C2)cc1	1.28% (inactive)	
COc1cc(-c2nc3ccccn3c2/N=C/c2ccccc2)ccc1O		14.1 µM (active)
O=C1C[C@H]2C(=O)[C@@H]1[C@@H](C(=O)O)[C@H]2C(=O)O	19.5% [at 11.4 µM] (inactive)	
CCCCCSc1nncc(=O)[nH]1		4.47 µM (active)
NC(=O)N/N=C\c1ccc([N+](=O)[O-])o1		inactive
Cc1ccc(C)c(N(CC(=O)NC2CCCC2)C(=O)c2cc3cc4cccc(C)c4nc3s2)c1		0.447 µM (active)
CCOC(=O)C(C)(C)[C@H](O)C(C)C	-6.81% [at 11.4 µM] (inactive)	
C[N+](C)([O-])CCC=C1c2ccccc2CCc2ccccc21	-29.7% [at 11.4 µM] (inactive)	
OC[C@H]1NC[C@H](O)[C@@H](O)[C@H]1O	22.1% (inactive)	
COc1ccc(C(=O)N2CCC3(CCCN(Cc4ccccc4OC)C3)CC2)cc1	-18.1% (inactive)	
COc1cccc(-c2cc(NCc3cccs3)ncn2)c1	-10.2% [at 2.29 µM] (inactive)	
Cc1ccc(C(=O)N/C(=C\c2ccc([N+](=O)[O-])cc2)C(=O)NCCc2ccccc2)cc1	-12.4% (inactive)	
